Source: PubChem (several laboratories)
Neddylation inh = blocks human cullin neddylation; P61081+Q13564; TR-FRET cullin neddylation, biochemical; inhibition, % at 25 µM; 360,000 compounds, 0.58% hits; in the data active means inhibition above about 36%
PKA-R1A act = PKA-R1A complex activation. PKA-R1A dissociation, Cy5-IP20 fluorescence polarization; scaled: DMSO 0%, 113 µM cGMP 100%. activation, % at 11.4 µM. 340,000 compounds, 0.083% hits. AID 504707;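 active means percent activation above the mean of all tested compounds plus 3 SD, cut at about 19% in these data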;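 further: higher means more PKAc released from R1A so a rise in polarization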
PKA-R2B activ = PKA-R2B complex activation; PKA-R2B holoenzyme dissociation, Cy5-IP20 fluorescence polarization; R2B truncated from residue 108, S112A mutant; 0% DMSO only, 100% 113 µM cGMP; activation, % at 11.4 µM; 340,000 compounds, 0.079% hits; AID 504700;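 active means activation above a cutoff set at the mean over all compounds plus 3 SD, cut at about 18% in these data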;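 further: higher means more holoenzyme dissociation and a rise in polarization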
Rpn11 block = inhibitors of human proteasome Rpn11; human 26S proteasome, Ub4-pepOG fluorescence polarization; 20S core pre-blocked with epoxomicin; 360,000 compounds, 0.59% hits; calls only at 20 µM;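 active means inhibition at 20 µM, scaled to each plate's controls, above about 33%, limit read from the data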
Target sequence (O00487 whole entry, looked up): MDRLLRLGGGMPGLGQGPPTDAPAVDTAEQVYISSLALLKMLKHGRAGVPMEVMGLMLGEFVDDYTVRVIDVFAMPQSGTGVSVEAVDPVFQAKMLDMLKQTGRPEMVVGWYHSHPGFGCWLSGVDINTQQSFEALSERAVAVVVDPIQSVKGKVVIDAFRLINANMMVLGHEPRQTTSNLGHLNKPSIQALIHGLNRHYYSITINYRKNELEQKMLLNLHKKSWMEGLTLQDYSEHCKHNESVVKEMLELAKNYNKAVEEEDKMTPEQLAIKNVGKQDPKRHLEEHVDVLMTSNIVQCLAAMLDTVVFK
Rpn11 confirm = confirmation of human proteasome Rpn11 inhibitors; purified human 26S proteasome, Ub4-pepOG fluorescence polarization; proteasome pretreated with epoxomicin; 1,900 compounds, 29% hits; inhibition, % at 20 µM; AID 602318; shares compounds with Rpn11 block
MMP-2 inh = MMP-2 (human) inhibition counter-screen. shares compounds with Rpn11 block. recombinant MMP-2, FRET peptide cleavage fluorescence. inhibition, % at 20 µM. 1,900 compounds, 4% hits. AID 602330;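 further: human MMP-2 activated beforehand with APMA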
Thrombin inh = thrombin (bovine) inhibition counter-screen; shares compounds with Rpn11 block; bovine thrombin cleavage of Ub4-pepOG, fluorescence polarization; inhibition, % at 20 µM; 1,900 compounds, 13% hits; AID 602333;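 active means mean inhibition at least 40% at 20 µM, or signal 3 deviations below plate average, so some actives read negative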;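 further: plate controls were thrombin with DMSO for no effect and buffer wells lacking thrombin for full effect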
Active calls of the source: *. In the library only some 1.3% were active in any assay of this set; here they are far more common. Unless noted, no stated cut-off is given here; in the data, active means inhibition above about 40%; inactive means the rest.

What do the screens show for `CN(C)C(CNC(=O)c1ccc(S(=O)(=O)Nc2ccccc2F)cc1)c1ccco1` (stereo not drawn)?
Neddylation inh: -9; PKA-R1A act: 1; PKA-R2B activ: -1; Rpn11 block: inactive

What do the screens show for `O=C(COC(=O)/C=C/c1cccc(F)c1)Nc1cccc(S(=O)(=O)NC2=NCCCCC2)c1`?
Neddylation inh: -2; PKA-R1A act: -7; PKA-R2B activ: 2; Rpn11 block: inactive

Results for COc1cccc(-c2csc(N3CCN(C(=S)Nc4cccc(Cl)c4)CC3)n2)c1 ?
Neddylation inh: -14; PKA-R1A act: 5; PKA-R2B activ: 2; Rpn11 block: active; Rpn11 confirm: 18; MMP-2 inh: 39; Thrombin inh: 10

How did Cc1cc(C(=O)COC(=O)c2ccc(NC(=O)CC#N)cc2)c(C)n1CCc1ccc(F)cc1 do in these assays?
Neddylation inh: -25; PKA-R1A act: 1; PKA-R2B activ: 6; Rpn11 block: active; Rpn11 confirm: 23; MMP-2 inh: -19; Thrombin inh: 17

How did CN(C)S(=O)(=O)c1ccc(/C(O)=C2/C(=O)C(=O)N(CCCN3CCOCC3)C2c2ccncc2)cc1 (stereo not drawn) do in these assays?
Neddylation inh: -5; PKA-R1A act: 4; PKA-R2B activ: -2; Rpn11 block: inactive

What do the screens show for `N#Cc1ccc(Oc2nc(C(N)=O)cc(-c3ccccc3)n2)cc1`?
Neddylation inh: 10; PKA-R1A act: -4; PKA-R2B activ: 6; Rpn11 block: inactive

How did O=C(N/C(=N\O)c1ccccc1)Nc1ccc(Cl)cc1 do in these assays?
Neddylation inh: 3; PKA-R1A act: -4; PKA-R2B activ: 1; Rpn11 block: active; Rpn11 confirm: -12; MMP-2 inh: -47; Thrombin inh: -14

How did COc1ccc(CCn2c(O)cc3nn(-c4nc5ccccc5s4)c(=O)c-3c2C)cc1 do in these assays?
Neddylation inh: 75*; PKA-R1A act: 6; PKA-R2B activ: 9; Rpn11 block: active; Rpn11 confirm: 8; MMP-2 inh: -6; Thrombin inh: 16

How did O=C(N/N=C/c1cccnc1)c1ccc(NC(=O)c2ccc(Cl)cc2)cc1 do in these assays?
Neddylation inh: 9; PKA-R1A act: -1; PKA-R2B activ: 5; Rpn11 block: inactive

How did S=C(CN1CCCC1=S)NCCc1ccccc1 do in these assays?
Neddylation inh: 1; PKA-R1A act: 3; PKA-R2B activ: -6; Rpn11 block: inactive

What do the screens show for `Nc1cccc2[nH]c(C(F)(F)F)nc12`?
Neddylation inh: 10; PKA-R1A act: -4; PKA-R2B activ: -12; Rpn11 block: active; Rpn11 confirm: 23; MMP-2 inh: -5; Thrombin inh: -18

What do the screens show for `C[C@H](NC(=O)C[C@@H]1C=C[C@@H](NC(=O)CN2CCOCC2)[C@@H](CO)O1)c1ccccc1`?
Neddylation inh: -8

What do the screens show for `CCOC(=O)c1c(CC(C)C)csc1/N=C/C1C(=O)CC(C)(C)CC1=O`?
Neddylation inh: 6; PKA-R1A act: -3; PKA-R2B activ: -1; Rpn11 block: active; Rpn11 confirm: 8; MMP-2 inh: 10; Thrombin inh: -9

How did Cc1ccc(CSc2sc(C(=O)c3ccccc3)c(N)c2C#N)cc1 do in these assays?
Neddylation inh: -20; PKA-R1A act: -10; PKA-R2B activ: -11; Rpn11 block: active; Rpn11 confirm: -4; MMP-2 inh: 4; Thrombin inh: -5

How did Cc1ccc(C(=O)N=c2sccn2C)cc1S(=O)(=O)N1CCOCC1 do in these assays?
Neddylation inh: 18; PKA-R1A act: -10; PKA-R2B activ: -17; Rpn11 block: active; Rpn11 confirm: 1; MMP-2 inh: 30; Thrombin inh: 14

Results for CN1/C(=C\C(=O)c2cccnc2)C(C)(C)c2ccccc21 ?
PKA-R1A act: -7; PKA-R2B activ: -10; Rpn11 block: inactive
